Data reported in PubChem BioAssay AID463173 (ICCB-Longwood Screening Facility, Harvard Medical School, 2010).
In all, about 52,000 compounds went through this assay and about 4,300 (8.3%) were called active. The sample holds actives, similar compounds and a random draw of the others, so the mix is not that of the screen. Unmarked numbers belong to inactive results. Rule as the data show it: active = survival mostly below about 52% (no sharp cut-off); inactive = mostly above about 56%.

system: DeltatarO mutant; experiment: growth inhibition of S. aureus wild type versus tarO mutant, primary screen, teichoic acid synthesis inhibitors, RN4220, OD600 (AID 463173); conditions: OD600, 18 h, active compounds read low, screened at 18.75 µg/mL (by protocol)

| SMILES | survival |
| --- | --- |
| Cc1c(C(=O)O)oc2c1-c1nn(Cc3ccc(Cl)cc3)cc1CC2 | 89% |
| COc1ccc(Cl)cc1NCc1nnc2n1CCCCC2 | 8% (active) |
| O=c1c2sc3ccccc3c2n(Cc2ccccc2Cl)c(=O)n1Cc1ccccc1 | 56% |
| COc1cccc(NC(=O)CCc2c(C)nc3nc(CNC(=O)c4cccc(F)c4)nn3c2C)c1 | 76% |
| O=C(CN1C(=O)COc2ccc(S(=O)(=O)NC3CCCC3)cc21)NCc1ccccc1Cl | 80% |
| CCn1c(C)c(C2N3CC4(C)CN2CC(C)(C3)C4=O)c2ccccc21 (stereo not given) | 92% |
| Cc1ccc(S(=O)(=O)c2nnn3c2nc(NCCc2ccccc2)c2sccc23)cc1 | 65% |
| Cc1ccc(OCC(=O)Nc2ccc3c(c2)sc(=O)n3C)cc1 | 110% |
| COc1cc2ccccc2cc1C(=O)Nc1ccc2oc(-c3cc(Br)ccc3Cl)nc2c1 | 75% |
| COc1ccc(-c2cccc(NS(=O)(=O)c3cc(C)c(Cl)cc3C)c2)nn1 | 102% |
| Cc1nnc(SCc2cc(=O)c3ccccc3[nH]2)s1 | 125% |
| COc1ccc(C)cc1NC(=O)C(CCSC)NS(=O)(=O)c1ccc2c(c1)oc(=O)n2C (stereo not given) | 95% |
| Cc1ccc(Nc2ncc(C(=O)N3CCN(c4ccc(F)cc4)CC3)c3ccccc23)cc1Cl | 76% |
| CCc1nnc(NC(=O)CSc2nc3c([nH]c4ccccc43)c(=O)n2-c2ccc(F)cc2)s1 | 84% |
| CCCc1ccc(OCC(=O)Nc2sc3c(c2C(=O)OC)CCCCC3)cc1 | 38% (active) |
| CCCN1C(=O)C(O)(CC(=O)c2ccc(C(C)C)cc2)c2ccccc21 (stereo not given) | 142% |
| CC(=O)Nc1ccc(-c2nnc(SCC(=O)c3ccc([N+](=O)[O-])cc3)o2)cc1 | 66% |
| CCn1c(=O)c2cc(C(=O)N(CCCOC(C)C)Cc3ccco3)sc2c2ccccc21 | 8% (active) |
| COc1ccc(Cl)cc1NC(=O)c1cnc(SC)nc1-c1ccccc1 | 49% |
| CCc1nc2c(cnn2-c2ccc(C)cc2)c(=O)n1-c1ccc(C)cc1 | 47% |

| SMILES | survival |
| --- | --- |
| Cc1cc(NC(=O)COc2ccccc2)cc(-c2nc3ccccc3o2)c1O | 94% |
| O=C(c1cc2ccc3cccnc3c2[nH]1)N1CCN(c2ccccc2)CC1 | 75% |
| CCCCCn1c(=O)[nH]c2cc(C(=O)N3CCN(c4cccc(OC)c4)CC3)ccc2c1=O | 55% (active) |
| Cc1ccc(S(=O)(=O)c2nc(-c3ccco3)oc2SC(C)c2ccccc2)cc1 (stereo not given) | 45% (active) |
| CCN(CC)C(=O)C1CCN(c2nnc(C)c3c(C)n(-c4ccc(Cl)cc4)nc23)CC1 | 95% |
| COc1cc(SC)ccc1C(=O)NCc1ccccc1 | 95% |
| Cc1cc2c(cc1S(=O)(=O)NCc1ccccc1)OCC(=O)N2 | 91% |
| Cc1cccc(NC(=O)CC2Nc3cccc4cccc(c34)NC2=O)c1 (stereo not given) | 64% |
| O=C(Cn1c(=O)c2cccn2c2ccccc21)NCCc1ccccc1 | 62% |
| O=C(CSc1oc(-c2ccccc2)nc1S(=O)(=O)c1ccc(Cl)cc1)Nc1ccc(F)cc1 | 162% |
| Cc1nc2ccccn2c(=O)c1NC(=O)c1ccc(F)c(F)c1 | 99% |
| Cc1cc(C)cc(NC(=O)CSc2nc3nccnc3c(=O)n2CCc2c[nH]c3ccccc23)c1 | 38% (active) |
| O=C(Cc1ccc(Cl)cc1)Nc1nnc2n1CCS2 | 77% |
| CCS(=O)(=O)N1CCC(n2c(C(F)(F)F)nc3cccnc32)CC1 | 76% |
| CCCn1ccc2c(OCC(=O)Nc3ccc(C(F)(F)F)cc3)cccc2c1=O | 75% |
| Cc1cc(=O)n(CC(=O)NC(C)c2ccccc2)c2c1c(C)nn2C (stereo not given) | 66% |
| COc1ccc(C2=NN(CC(=O)NCCCN(C)c3ccccc3)C(=O)CC2)cc1 | 116% |
| O=C(NC1CCCC1)c1ccc2c(c1)N(Cc1ccccc1F)C(=O)c1ccccc1S2 | 81% |
| CCOC(=O)N1CCN(C(=O)CN(c2cc(C)ccc2OC)S(=O)(=O)c2ccc(C)cc2)CC1 | 87% |
| CCCCOc1ccc(Cn2c(=O)oc3ccc(C)cc32)cc1 | 40% (active) |

| SMILES | survival |
| --- | --- |
| CCOc1ccc(C(=O)/C=C/c2cn(CC(O)CN3CCc4ccccc43)c3ccccc23)cc1 (stereo not given) | 56% |
| Cc1ccc(OCCn2c(CCNC(=O)C3CCCCC3)nc3ccccc32)cc1 | 61% |
| O=C(CSc1ncc(-c2ccccc2)[nH]1)Nc1cccc(O)c1 | 89% |
| Cc1ccc(CNC(=O)Cn2cc(C(=O)c3ccc(F)cc3)c(=O)c3ccc(C)nc32)cc1 | 52% (active) |
| Cc1ccc(C(=O)Nc2cccc(OCc3cc(=O)n4c5c(sc4n3)CCCC5)c2)cc1 | 118% |
| Cc1ccc(CNC(=O)C2CCN(c3nc4ccc(C)cc4[nH]3)CC2)cc1 | 126% |
| CC(C)CCSc1nc2c(c(=O)n(C)c(=O)n2C)n1Cc1ccccc1Cl | 34% (active) |
| O=C(COc1ccc(S(=O)(=O)N2CCCC2)cc1)N1CCCC1 | 91% |
| O=C(O)Cc1ccc(NC2(c3ccccc3)C(=O)c3ccccc3C2=O)cc1 | 73% |
| O=C(O)c1c(-c2ccccc2)oc2ccc(OCc3ccc(Cl)c(Cl)c3)cc12 | -1% (active) |
| CSc1nc2c(sc3ccccc32)c(=O)n1Cc1ccc(C)cc1 | 96% |
| Cc1ccccc1OCCCCn1c(C2CC(=O)N(c3ccccc3Cl)C2)nc2ccccc21 (stereo not given) | 76% |
| CCOC(=O)C1CCCN(C(=O)c2nn(-c3ccc(C)cc3)c(=O)c3c2c2ccccc2n3C)C1 (stereo not given) | 90% |
| C=CCNC(=O)C(C)N1CCN(C)CC1 (stereo not given) | 73% |
| CCOC(=O)C1CCCN(c2c(C(=O)c3ccccc3)cnc3ccc(F)cc23)C1 (stereo not given) | 35% (active) |
| COc1ccc(-c2nc(S(=O)(=O)c3ccc(Cl)cc3)c(NCc3ccccc3)o2)cc1 | 136% |
| COc1ccc2c(Sc3ccc(Cl)cc3)c(C(=O)N3CCCCC3)[nH]c2c1 | 40% (active) |
| CCOc1ccc2nc3c(cc2c1)CN(CCO)C(=Nc1cccc(OC)c1)S3 | 47% (active) |
| CC(C(=O)O)N1CCCC1 (stereo not given) | 94% |
| Cc1c(NC(=O)c2ccc(Br)o2)cccc1-c1nc2ccccc2o1 | 60% |
